Laboratory results taken from PubChem BioAssay (NCATS).
Activity calls are given as the source filed them. The call rests on the fitted dose curve; in most records, active means well fitted curve in the direction sought with a large enough effect (not every such curve was filed as active); inconclusive means small, poorly fitted or top-dose-only effect, or effect the other way, or another doubt; inactive means no such curve, though single readings can be large or run the other way.

The compounds below were run against Pyruvate kinase PKM (Homo sapiens) (UniProt P14618) (assay: qHTS Assay for Activators of Human Muscle Pyruvate Kinase (AID 954)). Settings: purified human muscle pyruvate kinase, luciferase-coupled luminescence, 1 h; series mostly up to 57.5 µM.
Pyruvate kinase PKM (Homo sapiens), sequence (P14618 whole entry, looked up): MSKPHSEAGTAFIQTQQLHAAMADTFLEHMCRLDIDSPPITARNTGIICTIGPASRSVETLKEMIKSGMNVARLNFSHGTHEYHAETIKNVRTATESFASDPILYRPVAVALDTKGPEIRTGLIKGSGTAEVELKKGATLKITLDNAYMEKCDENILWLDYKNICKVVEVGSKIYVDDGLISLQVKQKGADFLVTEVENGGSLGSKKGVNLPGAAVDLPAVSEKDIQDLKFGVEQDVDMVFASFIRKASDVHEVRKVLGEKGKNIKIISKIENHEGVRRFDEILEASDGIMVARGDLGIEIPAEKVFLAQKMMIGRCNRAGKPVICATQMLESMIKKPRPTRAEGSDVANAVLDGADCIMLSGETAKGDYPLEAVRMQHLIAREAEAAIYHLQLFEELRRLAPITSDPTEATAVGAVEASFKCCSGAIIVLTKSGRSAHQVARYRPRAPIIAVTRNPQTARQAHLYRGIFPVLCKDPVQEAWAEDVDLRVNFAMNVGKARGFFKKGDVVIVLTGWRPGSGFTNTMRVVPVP
In short: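 Purified human PKM2 (0.1 nM) with 0.5 mM PEP (Km) and 0.1 mM ADP in 50 mM imidazole pH 7.2, KCl, MgCl2, 1 h at room temperature; ATP formed read by coupled luciferase luminescence. Normalized to no-enzyme/110 uM thiadiazolimine inhibition; 0.3 nM enzyme column for activation.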

SMILES	outcome
N#CCCN	inactive
O=c1c2ccccc2[se]n1-c1ccccc1	inactive
Cc1sc2ccccc2c1CC1=NCCN1	inactive
C[N+](C)(C)CC#CCN1CCCC1=O	inactive
CN1CCC(c2c[nH]c3ccc(O)cc23)CC1	inactive
C[N+](C)(C)CCOC(=O)CBr	inactive
c1ccc2c(c1)[I+]c1ccccc1-2	inactive
COc1ccc2c(c1)/C(=C/c1cnc[nH]1)C(=O)N2	inactive
Cc1c2ccncc2c(C)c2c1[nH]c1ccccc12	inactive
CCCn1c(=O)c2[nH]c(C3CCCC3)nc2n(CCCOC(=O)c2ccc(S(=O)(=O)F)cc2)c1=O	inactive
C[N+](C)(C)CC#CCOC(=O)Nc1cccc(Cl)c1	inactive
CCCN(CCC)[C@H]1CCc2c(F)ccc(O)c2C1	inactive
NC(=O)c1cc(N2CC2)c([N+](=O)[O-])cc1[N+](=O)[O-]	inactive
NCCc1ccc(S(=O)(=O)F)cc1	inactive
NC(=O)COc1c(F)cc(SCCNS(=O)(=O)c2ccccc2)cc1F	inactive
CC(C)(C)c1cc(C=C(C#N)C#N)cc(C(C)(C)C)c1O	inactive
N[C@@H](Cn1oc(=O)[nH]c1=O)C(=O)O	inactive
O=C(O)c1cc[c]([Hg][Cl])cc1	inactive
Clc1ccc(N2C[C@H]3CC[C@@H](C2)N3)nn1	inactive
Cc1[nH]c2ccc(O)cc2c1CCN	inactive
CCCN(CCC)CCc1ccc(O)c(O)c1	inactive
OCc1cnc[nH]1	inactive
NNC(=O)c1ccc(O)cc1	inactive
C[N+]1(C)[C@@H]2CC[C@H]1CC(OC(=O)c1c[nH]c3ccccc13)C2 (stereo partly specified)	inactive
COc1ccc2[nH]cc(CCN)c2c1	inactive
c1ccc2c(N3CCNCC3)cccc2c1	inactive
